Compounds with a hit are over-represented: about 8.8% of the library has one in this group of screens.
KB-3-1 tox = kills parental KB-3-1 adenocarcinoma cells | Potency, µM (series often up to 46.1 µM), actives largely listed as cytotoxic | actives 1.4% (n = 400,000) | KB-3-1 viability, CellTiter-Glo ATP luminescence, 72 h | AID 1347075; also: potency is read from the fitted curve at half-maximal effect; nearly all actives have a fitted effect of over 60% in size
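Using CellTiter-Glo luminescence, growth of non-resistant KB-3-1 adenocarcinoma cells is assessed 72 h after pin-tool compound addition at 37 °C. Normalized responses across the concentration series yield fitted curves.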
IL-1B inflam inh = blocks inflammasome-driven IL-1 beta release; actives 4.7% (n = 360,000); THP-1 LPS/ATP IL-1B secretion, AlphaLISA, 16 h; stronger effect = lower value; activity change, % at 57.5 µM; in the data active = activity change below about -50%; inconclusive = mostly about -30% to -49%
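Secreted IL-1B measured by AlphaLISA bead assay after 16 h compound exposure of THP-1 cells; compounds (final up to 57.5 uM) added 1 h before LPS (250 ng/mL) and ATP (1.25 mM) stimulation; lower signal means less secretion.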
HT1080 IDH1KD tx = kills HT-1080 cells with IDH1 knockdown. HT-1080 IDH1 knockdown viability, ATP luminescence, 48 h. Potency, µM (titrated, usually from 46.1 µM), for the others: at the highest dose activity, negative = toxicity, most hits filed as cytotoxic. actives 2% (n = 360,000). AID 686971;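 also: potency is read from the fitted curve at half-maximal effect; 0% = DMSO wells and -100% = cell-free medium wells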
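Cytotoxicity counter-line: IDH1KD HT-1080, 48 h, CellTiter-Glo. Curves classed by r2, magnitude and activity.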
HT1080-NT tox = kills 2HG-producing HT-1080-NT fibrosarcoma cells | HT-1080-NT fibrosarcoma viability, CellTiter-Glo ATP luminescence, 48 h | Potency, µM (doses to about 46.1 µM), for inactives: at the highest dose activity, negative = less viability, hits mostly cytotoxic | actives 1.6% (n = 360,000) | AID 686970;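 also: NT is the 2HG producing partner of a matched IDH1 knockdown line; potency is read from the fitted curve at half-maximal effect; 0% = DMSO-treated cells and -100% = media-only wells without cells; nearly all actives have a fitted effect of over 55% in size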
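Luminescent CellTiter-Glo readout after 48 hours of compound exposure at 37 degrees C defined viability of HT-1080-NT cells. Activity was normalized to DMSO wells and cell-free media wells; concentration-response curves were fitted and assigned curve classes.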
KB-V1 cytotox = KB-V1 MDR subline cytotoxicity; Potency, µM (top dose mostly 46.1 µM), usual class: cytotoxic; actives 3.4% (n = 400,000); AID 1347076; KB-V1 MDR cells viability, CellTiter-Glo, 72 h; also: potency is read from the fitted curve at half-maximal effect; nearly all actives have a fitted effect of over 60% in size
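Readout: CellTiter-Glo luminescence, 10 min after addition. Cells: KB-V1 MDR subline, 72 h at 37 degrees C with compound. Analysis: corrected, normalized data fitted to concentration-effect curves.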
Starred values were filed as active, the others as inactive; i = inactive; ? = inconclusive; . = no result shown. Unless noted, calls follow the shape of the dose curve; as a rule, active = well fitted curve in the direction sought with a large enough effect; inconclusive = small, poorly fitted or top-dose-only effect, or another doubt; inactive = no such curve, though single readings can be large; an effect the other way counts as inactive or inconclusive. Unless noted, % is scaled to controls: 0 for no effect and ±100 for the full control effect.

SMILES | KB-3-1 tox | IL-1B inflam inh | HT1080 IDH1KD tx | HT1080-NT tox | KB-V1 cytotox
CC1=C/C(=C(/c2cc(C)c(O)c(Br)c2)c2ccccc2S(=O)(=O)O)C=C(Br)C1=O | ? | -71* | ? | ? | ?
CC1=C(C(=O)N(C(C)C)C(C)C)CC(CC(=O)NCCc2ccccn2)C(=O)N1CCC1=CCCCC1 (configuration not stated) | 21µM* | -2 | 16% | 1% | i
O=C(CN1CCN(c2ccccc2)CC1)Nc1cccc(C(F)(F)F)c1 | i | 14 | -1% | 7% | i
CCOc1ccc(C(=O)NC(=S)Nc2cccc(S(=O)(=O)NC3=NCCC3)c2)cc1 | 2.3µM* | 0 | 1µM* | 0.46µM* | 7.3µM*
CC1CC(C)CN(CCOc2cccc(Cl)c2Cl)C1 (configuration not stated) | i | -68* | -7% | -4% | ?
CCOc1ccc(NC(=S)N2CCCN(Cc3cccc(Cl)c3)C2)cc1 | i | -61* | ? | -1% | i
CCN(CC)c1ccc(/C=N/N2CCN(Cc3ccc(Cl)cc3)CC2)c(O)c1 | i | 19 | 21% | -5% | i
CCNC(=O)c1cc2c(c(-c3cccc(-c4cccc(C(=O)N(C)C)c4)c3)n1)[C@H](CCO)N(S(=O)C(C)(C)C)C2 (some centres not stated) | i | 0 | 3% | 1% | i
COc1cc(-c2coc3c(C(=O)NCc4ccncc4)cccc23)ccc1O | i | -67* | -12% | -8% | ?
O=C1N(C2CCCC2)C[C@@H]2C[C@@H](c3cccn3-c3ccccn3)N3CCC[C@@]123 | i | 0 | 11% | 10% | ?
COC(=O)C1NN=C(C(=O)c2ccc(Cl)cc2)C1c1ccc(OC)cc1 (configuration not stated) | i | 7 | -1% | -2% | ?
O=C(NCCOc1ccccc1)c1cc(C(=O)NCCOc2ccccc2)cc([N+](=O)[O-])c1 | ? | -11 | -18% | 0% | 3.7µM*
Cc1c(NC(=O)c2cc(-c3ccc(Cl)cc3)on2)c(=O)n(-c2ccccc2)n1C | i | -18 | -1% | 6% | ?
COc1ccc(Cl)cc1C(=O)Nc1ccc([N+](=O)[O-])cc1Cl | i | . | . | . | i
CC(C)(C)C(=O)N1CCC2CC1c1cc(Cl)ccc12 (configuration not stated) | i | 6 | 9% | 14% | i
CSc1ccc(CN(C)C(=O)c2ccc(S(=O)(=O)Nc3c(C)n(C)n(-c4ccccc4)c3=O)cc2)cc1 | i | -5 | 4% | -1% | i
NC1=NC2(CCC(c3ccccc3)CC2)n2c(nc3ccccc32)N1 (configuration not stated) | ? | -54* | ? | 21µM* | i
O=c1[nH]c(CSc2nc(-c3ccc(F)cc3)cs2)nc2ccccc12 | i | 8 | 1% | 4% | 5.8µM*
Cc1ccc(S(=O)(=O)N2C[C@]3(O)C[C@@H]4C(=O)N(c5ccccc5)C(=O)[C@@H]4C[C@]3(OC(=O)Nc3c(C)noc3C)C2)cc1 | i | -12 | 27% | 5% | i
Cc1ccc(Cl)cc1NC(=S)N1CCCCCC1 | i | 15 | 27% | 5% | i
COc1ccccc1N(C)S(=O)(=O)c1ccc(Cl)c(C(=O)NCc2cccnc2)c1 | i | 7 | 2% | 5% | i
CCCNc1nc2c(c(=O)n(C)c(=O)n2C)n1CCc1ccccc1 | i | -23 | -11% | ? | i
O=C(Nc1ccc(C2CC2(Cl)Cl)cc1)c1ccccc1Br (configuration not stated) | i | ? | 12% | 4% | 18µM*

Compound activity deposited in PubChem by National Center for Advancing Translational Sciences (NCATS).
